Here are results for seven compounds from PubChem BioAssay (NCI).

What all share (assay): NCI-60 one-dose screen, 48 h (100 = growth as untreated, 0 = no growth, -100 = all killed)
Common to all, as to conditions: 10 µM unless noted

For assay [1], the system named is HCT-15 colon.
The subject of assay [2] is HT29 colon.
Assay [3] relates to SNB-75 CNS.
Assay [4] has as its system SNB-19 CNS.
For assay [5], the system named is U251 CNS.
The subject of assay [6] is PC-3 prostate.
Assay [7] has as its system SK-MEL-5 melanoma.
The subject of assay [8] is UACC-62 melanoma.
Assay [9] concerns LOX IMVI melanoma.
In assay [10] the test system is SK-MEL-28 melanoma.
In assay [11] the test system is EKVX NSCLC.
Assay [12] has as its system SN12C renal.
For assay [13], the system named is UO-31 renal.
Assay [14] has as its system TK-10 renal.
For assay [15], the system named is ACHN renal.
The test system of assay [16] is CAKI-1 renal.
The test system of assay [17] is A498 renal.
For assay [18], the system named is CCRF-CEM leukemia.
The subject of assay [19] is MOLT-4 leukemia.

About 83,000 compounds went through this panel and 20% of them were active in at least one assay; those are over-represented in the sample as a whole.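 The test compound was applied at a single concentration to cells in 96-well plates for 48 hours, and percent growth was recorded.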 Values without a mark were called inactive. Calls of active or inactive are those of the source. How the source made its calls: active means growth percent below 10; inactive means the rest.

Take `Cc1ccc2[nH]c(=S)[nH]c(=O)c2c1`: the growth was 106% in assay [1]; 102% in assay [2]; 80.5% in assay [3]; 101% in assay [4]; 95% in assay [5]; 102% in assay [6]. The growth in assay [7] is 100%; in [8], 103%; in assay [9], 95.5%; in assay [10], 111%; in assay [11], 104%; in [12], 99.9%. For the same compound, the growth in assay [13] was 92.4%; in assay [14], 85.4%; in assay [15], 101%; in assay [16] it was 89.7%; in assay [17], 94.8%; in assay [18], 98.8%. Further, the growth in assay [19] is 93.3%.

As for `O=C(CCl)n1nnnc1Cc1ccccc1`, the growth was 102% in assay [1]; 95.6% in assay [2]; 84.9% in assay [3]; 96.4% in [4]; 90.3% in assay [5]; 94.7% in [6]. The growth in assay [7] was 109%; in assay [8], 89.5%; in assay [9], 87%; in assay [10] it was 110%; in [11], 105%; in [12], 92.2%. The growth in assay [13] is 74.3%; in [14], 88.1%; in assay [15] it was 95.1%; in assay [16], 92.4%; in assay [17], 109%; in [18] it was 86.3%. The growth in assay [19] is 94.2%.

Take `COc1ccc(NC(=O)Nc2ccccc2CNc2nc(Nc3ccc(OCCN4CCCC4)cc3)ncc2Cl)cc1`: the growth is 5.09% (active) in assay [1]; 3.08% (active) in [2]; -47.8% (active) in assay [3]; 33.9% in assay [4]; -15.2% (active) in assay [5]; 23.3% in assay [6]. Also, the growth in [7] is -40.6% (active); in [8], -53.4% (active); in assay [9] it was -99% (active); in assay [10], -77.7% (active); in assay [11], 55.4%; in assay [12] it was -44.2% (active). Moreover, the growth in assay [13] was -86% (active); in assay [14], 1.49% (active); in assay [15], -94.7% (active); in assay [16], -79.1% (active); in [17], 51.9%; in [18] it was 1.9% (active). In addition, the growth in assay [19] was 1.79% (active).

Regarding `O=C1/C(=C/c2ccccc2)CN(C(=O)C(Cl)Cl)C/C1=C\c1ccccc1`, the growth in [1] was -24.2% (active); in assay [2] it was 5.46% (active); in assay [3], 43.9%; in assay [4] it was -35.8% (active); in assay [5], -63.8% (active); in [6], -32.8% (active). Further, the growth in [7] was -32.3% (active); in [8], -66.4% (active); in [9], -88.4% (active); in assay [10] it was -25.7% (active); in assay [11] it was 12.2%; in assay [12], -40.7% (active). Further, the growth was -52.8% (active) in assay [13]; 59.5% in assay [14]; -74.6% (active) in assay [15]; 4.64% (active) in assay [16]; 4.17% (active) in assay [17]; 8.2% (active) in assay [18]. Moreover, the growth in [19] was 4.99% (active).

As for `COc1cccc(NC(=O)c2sc3nc(C)c(C(O)c4ccccc4)cc3c2N)c1` (stereo not drawn), the growth in [1] was 14.6%; in [2], 13.3%; in assay [3] it was 54.2%; in [4], 27.6%; in assay [5], 8.92% (active); in assay [6] it was 23.5%. In addition, the growth in assay [7] was -17.2% (active); in assay [8] it was 32%; in assay [9], 36.1%; in assay [10], 64.9%; in [11], 47.7%; in assay [12], 18.5%. Moreover, the growth is 48% in [13]; 50.8% in assay [14]; 30.9% in assay [15]; 35.1% in assay [16]; -0.498% (active) in assay [17]; 14.3% in [18]. In assay [19], the growth was 11.8%.

For `CCOC(=O)c1cnn(-c2ccc(S(N)(=O)=O)cc2)c1N`, the growth in assay [1] was 108%; in assay [2], 102%; in [3], 78.1%; in assay [4], 100%; in assay [5], 103%; in [6] it was 103%. Moreover, the growth in assay [7] was 113%; in [8], 97.5%; in assay [9], 96.9%; in [10] it was 106%; in assay [11], 101%; in [12], 98%. Besides, the growth is 64.8% in assay [13]; 99.6% in [14]; 116% in assay [15]; 150% in assay [16]; 70.4% in assay [17]; 85.3% in assay [18]. In addition, the growth in assay [19] is 100%.

Turning to `Nc1ccc(-c2ccc(N)c(Br)c2)cc1Br`, the growth in assay [1] is 29.3%; in [2], 32%; in assay [3], 29.8%; in assay [4], 52.4%; in [5], 45.6%; in assay [6] it was 57.4%. In addition, the growth in assay [7] is 45.8%; in [8], 33.5%; in assay [9], 40.3%; in [10] it was 58.4%; in [11] it was 59%; in assay [12], 45.7%. Also, the growth was 35% in assay [13]; 75.6% in [14]; 76.5% in assay [15]; 50.3% in [16]; 74.5% in assay [17]; 19.6% in assay [18]. Further, the growth in assay [19] was 27.2%.
